The campaign covered roughly 5,500 compounds. About 2,000 (36%) were called active. Not shown: some 18% with an inconclusive outcome. Cut-off read from the data, not from the text of the source: active = normalized growth mostly below about 0.91 (no sharp cut-off); inconclusive = no clear call, values can overlap the other calls; inactive = mostly above about 0.92. The list shows a part of the results.
Assay: chemical genetic growth profiling, strain panel (AID 1159580);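 note: tested at 20 µM; growth read once vehicle control cultures reached saturation at 30 °C; 1 = growth at the plate median or of vehicle wells; lower values mean less growth of the strain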
Details: growth OD
[1] = S. cerevisiae deletion strains, locus YDL101C, strain DUN1, hits give low values
[2] = S. cerevisiae deletion strains, locus YHR030C, strain SLT2, hits give low values
[3] = S. cerevisiae deletion strains, locus YHR079C, strain IRE1, hits give low values
[4] = S. cerevisiae deletion strains, locus YJL095W, strain BCK1, hits give low values
[5] = S. cerevisiae deletion strains, locus YJR066W, strain TOR1, hits give low values
[6] = S. cerevisiae deletion strains, locus YLR113W, strain HOG1, hits give low values
[7] = S. cerevisiae deletion strains, locus YNL183C, strain NPR1, hits give low values
[8] = S. cerevisiae deletion strains, locus YOR231W, strain MKK1, hits give low values
[9] = S. cerevisiae deletion strains, locus YPL256C, strain CLN2, hits give low values
[10] = S. cerevisiae deletion strains, locus YDR150W, strain NUM1, hits give low values
[11] = S. cerevisiae deletion strains, locus YMR307W, strain GAS1, hits give low values
[12] = S. cerevisiae deletion strains, locus YNL153C, strain GIM3, hits give low values
[13] = S. cerevisiae deletion strains, locus YNL322C, strain KRE1, hits give low values
[14] = S. cerevisiae deletion strains, locus YPL241C, strain CIN2, hits give low values

Measured: normalized growth

O=C1C(Cl)=C(Oc2cc(Cl)c(Cl)cc2Cl)C(=O)c2ccccc21
active: S. cerevisiae deletion strains, locus YAR019C, strain CDC15, hits give low values 0.215 | S. cerevisiae deletion strains, locus YBR136W, strain MEC1, hits give low values 0.516 | [1] 0.524 | S. cerevisiae deletion strains, locus YDL132W, strain cdc53, hits give low values 0.41 | S. cerevisiae deletion strains, locus YDL214C, strain PRR2, hits give low values 0.114 | S. cerevisiae deletion strains, locus YDR052C, strain DBF4, hits give low values 0.546 | S. cerevisiae deletion strains, locus YDR054C, strain cdc34, hits give low values 0.133 | S. cerevisiae deletion strains, locus YDR477W, strain SNF1, hits give low values 0.125 | S. cerevisiae deletion strains, locus YER123W, strain YCK3, hits give low values 0.122 | S. cerevisiae deletion strains, locus YER133W, strain GLC7, hits give low values 0.126 | S. cerevisiae deletion strains, locus YFL029C, strain CAK1, hits give low values 0.236 | S. cerevisiae deletion strains, locus YFR019W, strain FAB1, hits give low values 0.104 | S. cerevisiae deletion strains, locus YFR028C, strain CDC14, hits give low values 0.149 | S. cerevisiae deletion strains, locus YGR040W, strain KSS1, hits give low values 0.14 | S. cerevisiae deletion strains, locus YGR052W, strain FMP48, hits give low values 0.126 | S. cerevisiae deletion strains, locus YGR092W, strain DBF2, hits give low values 0.352 | [2] 0.122 | [3] 0.333 | S. cerevisiae deletion strains, locus YHR082C, strain KSP1, hits give low values 0.148 | S. cerevisiae deletion strains, locus YHR205W, strain SCH9, hits give low values 0.125 | [4] 0.114 | S. cerevisiae deletion strains, locus YJL128C, strain PBS2, hits give low values 0.11 | S. cerevisiae deletion strains, locus YJL157C, strain FAR1, hits give low values 0.303 | S. cerevisiae deletion strains, locus YJR066W, strain TOR1 (second series), hits give low values 0.119 | [5] 0.12 | S. cerevisiae deletion strains, locus YKL048C, strain ELM1, hits give low values 0.658 | S. cerevisiae deletion strains, locus YKL067W, strain YNK1, hits give low values 0.32 | S. cerevisiae deletion strains, locus YKL101W, strain HSL1, hits give low values 0.38 | S. cerevisiae deletion strains, locus YKL193C, strain SDS22, hits give low values 0.174 | S. cerevisiae deletion strains, locus YKL203C, strain TOR2, hits give low values 0.13 | [6] 0.171 | S. cerevisiae deletion strains, locus YLR133W, strain CKI1, hits give low values 0.294 | S. cerevisiae deletion strains, locus YLR403W, strain SFP1, hits give low values 0.197 | S. cerevisiae deletion strains, locus YML070W, strain DAK1, hits give low values 0.105 | S. cerevisiae deletion strains, locus YMR001C, strain CDC5, hits give low values 0.11 | S. cerevisiae deletion strains, locus YMR205C, strain PFK2 (second series), hits give low values 0.538 | S. cerevisiae deletion strains, locus YMR277W, strain FCP1, hits give low values 0.117 | S. cerevisiae deletion strains, locus YNL020C, strain ARK1, hits give low values 0.555 | [7] 0.128 | S. cerevisiae deletion strains, locus YNL207W, strain RIO2, hits give low values 0.537 | S. cerevisiae deletion strains, locus YNL222W, strain SSU72, hits give low values 0.522 | S. cerevisiae deletion strains, locus YNL307C, strain MCK1 (second series), hits give low values 0.246 | S. cerevisiae deletion strains, locus YOL078W, strain AVO1, hits give low values 0.161 | S. cerevisiae deletion strains, locus YOL136C, strain PFK27, hits give low values 0.11 | S. cerevisiae deletion strains, locus YOR061W, strain CKA2, hits give low values 0.519 | S. cerevisiae deletion strains, locus YOR119C, strain RIO1, hits give low values 0.118 | [8] 0.294 | S. cerevisiae deletion strains, locus YPL031C, strain PHO85, hits give low values 0.225 | S. cerevisiae deletion strains, locus YPL153C, strain RAD53, hits give low values 0.318 | S. cerevisiae deletion strains, locus YPL204W, strain HRR25, hits give low values 0.327 | S. cerevisiae deletion strains, locus YPL209C, strain IPL1, hits give low values 0.581 | [9] 0.183 | S. cerevisiae deletion strains, locus YPR025C, strain CCL1, hits give low values 0.543 | S. cerevisiae deletion strains, strain TSCII, hits give low values 0.345
inactive: S. cerevisiae deletion strains, locus YDL017W, strain CDC7, hits give low values 0.912 | S. cerevisiae deletion strains, locus YDL028C, strain MPS1, hits give low values 0.936 | S. cerevisiae deletion strains, locus YFL009W, strain cdc4, hits give low values 0.922 | S. cerevisiae deletion strains, locus YFR003C, strain YPI1, hits give low values 0.941 | S. cerevisiae deletion strains, locus YIL147C, strain SLN1, hits give low values 0.938 | S. cerevisiae deletion strains, locus YJR016C, strain ILV3, hits give low values 0.917 | S. cerevisiae deletion strains, locus YNL006W, strain LST8, hits give low values 0.95 | S. cerevisiae deletion strains, locus YOR329C, strain SCD5, hits give low values 0.94 | S. cerevisiae deletion strains, locus YPR111W, strain DBF20, hits give low values 0.897

O=C1CC(Nc2ccccc2)C=C1Nc1ccccc1 (centres undefined)
inactive: S. cerevisiae deletion strains, locus YAL013W, strain DEP1, hits give low values 1.01 | S. cerevisiae deletion strains, locus YBR229C, strain ROT2, hits give low values 1.03 | S. cerevisiae deletion strains, locus YCL061C, strain MRC1, hits give low values 1.01 | [1] 1.01 | S. cerevisiae deletion strains, locus YDL134C, strain PPH21, hits give low values 1.02 | [10] 1.02 | S. cerevisiae deletion strains, locus YEL061C, strain CIN8, hits give low values 1.01 | S. cerevisiae deletion strains, locus YGR078C, strain PAC10, hits give low values 1.01 | [2] 1.01 | S. cerevisiae deletion strains, locus YHR087W, strain rtc3, hits give low values 1.02 | S. cerevisiae deletion strains, locus YJR043C, strain POL32, hits give low values 1.01 | S. cerevisiae deletion strains, locus YJR075W, strain HOC1, hits give low values 1.03 | S. cerevisiae deletion strains, locus YKL190W, strain CNB1, hits give low values 1.02 | S. cerevisiae deletion strains, locus YLR039C, strain RIC1, hits give low values 0.977 | S. cerevisiae deletion strains, locus YLR058C, strain SHM2 (second series), hits give low values 1.03 | S. cerevisiae deletion strains, locus YLR085C, strain ARP6, hits give low values 0.968 | S. cerevisiae deletion strains, locus YLR262C, strain YPT6, hits give low values 1.02 | S. cerevisiae deletion strains, locus YML094W, strain GIM5, hits give low values 1.01 | S. cerevisiae deletion strains, locus YMR219W, strain ESC1, hits give low values 1.03 | S. cerevisiae deletion strains, locus YMR263W, strain SAP30, hits give low values 1 | [11] 1.02 | [12] 1 | S. cerevisiae deletion strains, locus YNL298W, strain CLA4 (second series), hits give low values 0.979 | [13] 1.01 | S. cerevisiae deletion strains, locus YNR030W, strain Alg12, hits give low values 1.01 | S. cerevisiae deletion strains, locus YPL055C, strain LGE1, hits give low values 1.09 | [14] 0.998 | S. cerevisiae deletion strains, locus YPR135W, strain CTF4, hits give low values 0.966 | S. cerevisiae strains, strain wild type, hits give low values 1.02

NC(=O)OCC(COC(N)=O)c1ccccc1
inactive: S. cerevisiae deletion strains, locus YAL040C, strain CLN3, hits give low values 1.03 | S. cerevisiae deletion strains, locus YCL061C, strain MRC1 (second series), hits give low values 1.01 | [10] 1 | S. cerevisiae deletion strains, locus YDR363W, strain ESC2, hits give low values 1 | S. cerevisiae deletion strains, locus YER002W, strain NOP16, hits give low values 0.999 | S. cerevisiae deletion strains, locus YGR229C, strain SMI1, hits give low values 0.991 | [2] 0.975 | [3] 0.991 | [4] 0.959 | [5] 0.932 | [6] 0.99 | [11] 0.985 | [12] 1.04 | S. cerevisiae deletion strains, locus YNL175C, strain NOP13, hits give low values 0.999 | [7] 0.945 | S. cerevisiae deletion strains, locus YNL197C, strain WHI3, hits give low values 1 | S. cerevisiae deletion strains, locus YNL224C, strain SQS1, hits give low values 1.03 | [13] 1.02 | S. cerevisiae deletion strains, locus YOR083W, strain WHI5 (second series), hits give low values 1.02 | [8] 0.976 | [14] 1.01 | [9] 0.976
